Source: PubChem BioAssay
hgDAF-12 ag: activates the H. glycines DAF-12 receptor ligand-binding domain | hit rate 1.8% among 370,000 | HEK293 GAL4-hgDAF12 UAS-luciferase reporter, agonist luminescence; normalized to butyrate control | AID 687014 | activation, % at 6.8 µM;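 active = activation above a cutoff set at the mean of all screened compounds plus 3 SD, cut at about 10% in these data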;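 also: 0% = DMSO wells and 100% = sodium butyrate wells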
DAX1 inh-1: NR0B1 (DAX1) inhibition; P51843; HEK293 Gal4-DAX1 luciferase reporter, luminescence; inhibition, % at 6.75 µM; hit rate 0.99% among 340,000;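 active = inhibition above the mean over all tested compounds plus 3 SD, cut at about 4.2% in these data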;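 also: 0% = DAX1-transfected cells with DMSO and 100% = empty-vector control cells with DMSO; inhibition shows as a rise in luminescence from relieved DAX1 repression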
Target sequence (P51843 207-470 limits assumed): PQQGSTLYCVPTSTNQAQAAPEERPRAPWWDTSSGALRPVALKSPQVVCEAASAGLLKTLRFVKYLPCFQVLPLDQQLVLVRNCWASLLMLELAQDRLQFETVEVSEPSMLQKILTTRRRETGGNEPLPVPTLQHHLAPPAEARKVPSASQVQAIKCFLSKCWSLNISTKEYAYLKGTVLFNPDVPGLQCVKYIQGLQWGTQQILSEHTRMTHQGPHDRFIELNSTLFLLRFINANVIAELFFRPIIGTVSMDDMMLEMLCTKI
hcDAF12 agonist: activates DAF-12 receptor from parasite H. contortus; HEK293 hcDAF-12 lit1-tk-luc reporter, luminescence; 0% DMSO, 100% Δ7-dafachronic acid; activation, % at 6.8 µM; hit rate 1.4% among 370,000;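 active = activation above the mean of all tested compounds plus 3 SD, cut at about 5.5% in these data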;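 also: 100% = response to 3 µM Δ7-dafachronic acid high control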
PolyA inh: inhibitors of polyadenylation in S. cerevisiae | AID 1875 | activity score, % at 12 µM | S. cerevisiae SKY197-pL101 polyadenylation reporter, beta-gal luminescence; efflux-impaired pdr1/pdr3 knockout yeast; score 100 = 6 SD above DMSO | hit rate 0.02% among 300,000;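 active = lowest replicate activity score at least 50, where 100 means six control SD above control mean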;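 also: yeast exposed to compound for 9 h at 30 °C; higher score means more reporter readthrough which indicates perturbed polyadenylation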
DAX1 inh-2: blocks DAX1 repression of SF-1 activated StAR promoter; HEK293T StAR-luciferase reporter, SF-1/DAX-1 repression relief; inhibition, % at 6.8 µM; hit rate 1.1% among 370,000; AID 652010;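 active = inhibition above the mean over all tested compounds plus 3 SD, cut at about 3.6% in these data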;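 also: 0% = DAX-1 cells with DMSO and 100% = cells lacking DAX-1 with DMSO; higher inhibition means more luminescence from relief of DAX-1 repression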
ssDAF-12 act: activators of S. stercoralis DAF-12 nuclear receptor; hit rate 1% among 370,000; activation, % at 6.8 µM; AID 652126; HEK293 ssDAF-12/GRIP1 lit1-tk-luc reporter, luminescence; % of 3 µM dafachronic acid response;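 active = activation above the mean over all tested compounds plus 3 SD, cut at about 0.9% in these data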;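 also: 0% = DMSO-only wells and 100% = 3 µM delta7-dafachronic acid wells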
The depositor's hits bear a star; . = not tested or not shown. This is a sample that favours compounds with a hit; in the whole collection about 4.1% have one here.

SMILES	hgDAF-12 ag	DAX1 inh-1	hcDAF12 agonist	PolyA inh	DAX1 inh-2	ssDAF-12 act
COP(N)(=O)C(CC(C)C)NC(=O)OCc1ccccc1 (stereo not given)	1	.	-1	.	0	0
O=C(OCc1cn(Cc2ccc(F)c(F)c2)nn1)N1CCCC1	-3	.	0	.	0	0
Nn1c(SCc2ccccc2)nc2ccccc21	12*	1	2	-4	1	0
O=C(NNC(=O)C1CCCCC1)c1ccncc1	0	1	-2	-8	0	-1
CCN(CC)CCNC(=O)c1cc2c(=O)n(C)c3ccccc3c2s1	6	1	6.3*	-5	2	0
Cc1ccc2nc3c(c(N)c2c1)CCN3C	7	4	6.2*	-7	0	0
COC(=O)c1ccc(NC(=O)C[n+]2ccccc2)cc1	4	0	5	-18	0	1.8*
Cc1cccn2c(=O)c3cc(C(=O)NCc4cccnc4)c(=N)n(CC4CCCO4)c3nc12 (stereo not given)	0	-1	0	32	0	-1
COc1ccc(-c2nnc(SCC(=O)NN=C(C)c3cccc4ccccc34)n2-c2ccccc2)cc1	3	.	-3	.	-2	-1
COC(=O)c1cc2c(c3c4cc(F)ccc4n(S(=O)(=O)c4ccccc4)c13)C(=O)N(C)C2	0	.	0	.	0	-1
O=C(N/N=C/c1cc([N+](=O)[O-])ccc1Cl)c1cnccn1	1	5.1*	0	-7	0	-1
CC(C)C(OC(=O)c1cccs1)C(=O)NCc1ccccc1 (stereo not given)	1	0	-1	3	1	-2
O=C(COC(=O)c1ccccc1O)NNC(=O)c1ccc(Br)cc1	-1	0	1	.	-1	-1
COc1ccc(NC(=O)c2ccc(C)cc2)c(OC)c1	12*	1	4	-31	1	0
O=C(Nc1ccc(F)cc1F)c1ccc2c(c1)OCCO2	13*	-1	6	10	2	0
CN(CCOc1ccc(Cl)cc1)CC(O)c1ccccc1 (stereo not given)	1	4.3*	0	3	0	-1
Cc1c(C)c2ccc(OCC(=O)Nc3nccs3)cc2oc1=O	11*	-2	5	3	1	0
CC(C)c1ccc(NC(=O)c2ccccc2NC(=O)C2CCCCC2C(=O)O)cc1 (stereo not given)	9	5.4*	0	7	2	1
Cc1cccnc1NC(=S)NC(=O)/C=C/c1ccccc1	12*	2	1	-24	1	-1
CCN(CC)c1ccc2cc(-c3nc4ccccc4[nH]3)c(=O)oc2c1	.	-2	.	16	.	.
CC1CCCCC1N(C(=O)c1cc(C2CC2)on1)C1CCCCC1 (stereo not given)	12*	.	-1	.	0	-1
O=C(Nc1ccc(F)cc1)OCc1cn(Cc2ccc(Cl)cc2)nn1	-3	.	-1	.	0	-1
CCOC(=O)C1(Cc2ccccc2)CCCN(C(=O)COc2ccccc2OC)C1 (stereo not given)	8	4.3*	1	.	3	0
CC(C)Cn1c(Br)nc2c1c(=O)n(CCC#N)c(=O)n2C	0	4.3*	-2	20	-1	-1
COc1ccccc1C1C(C(N)=O)=C(C)Nc2ncnn21 (stereo not given)	1	6.7*	0	7	0	-1
SMILES	hgDAF-12 ag	DAX1 inh-1	hcDAF12 agonist	PolyA inh	DAX1 inh-2	ssDAF-12 act
CCCC1CCC(=NNC(=O)OC(C)(C)C)CC1 (stereo not given)	8	5.8*	0	-12	1	-1
CCc1ccc(OCC(=O)O/N=C(\N)c2ccccn2)cc1	11*	.	3	2	3	-1
O=C(NC1CCCCC1)C(CCc1ccccc1)N1CCOCC1 (stereo not given)	12*	.	0	.	1	0
CC(C)c1[nH]nc2c1C(c1cccc(C(F)(F)F)c1)N(c1ccccc1)C2=O (stereo not given)	-7	.	-1	.	0	-2
CC(=O)N(/C=C1\SC(=S)N(c2ccccc2)C1=O)c1ccccc1	-2	0	0	-15	0	1.9*
COC(=O)[C@H](CC(C)C)N(Cc1cn(Cc2ccc(C)cc2)nn1)S(=O)(=O)c1ccc(F)cc1Br	-1	.	-4	.	-2	-1
COc1ccc(S(=O)(=O)N2CCOCC2)cc1NC(=O)CSc1nnc2ccccn12	.	.	.	8	.	.
CC[C@H](C)C(N)c1cn([C@@H](CC(N)=O)C(=O)N2CCNCC2)nn1 (stereo not given in full)	-1	1	-2	.	0	-1
N#CC1=C(N)Oc2c(oc(CO)cc2=O)C1c1ccsc1 (stereo not given)	0	-1	0	2	0	0
CCn1c2ccccc2c2cc(NC(=O)COC(=O)c3ccc(F)cc3F)ccc21	0	.	-1	.	0	-1
COC(=O)[C@]12C[C@H](CC(=O)NCCc3ccccc3OC)C(=O)N(Cc3ccc(Cl)cc3Cl)C1=C[C@H](C(C)C)O[C@@H]2C1CC1	2	.	0	.	-1	-1
CCSc1nnc(N2C(=O)CC(c3ccsc3)C3=C2CC(C)(C)CC3=O)s1 (stereo not given)	-3	5.3*	-2	-20	2	-1
COc1cccc(NS(=O)(=O)NC(=O)c2c[nH]c3ccccc23)c1	1	0	0	-4	0	-1
CC1CCc2c(sc3ncn(CC(=O)N=Nc4c(O)[nH]c5ccccc45)c(=O)c23)C1 (stereo not given)	3	4.6*	3	17	0	0
N=c1cc(C2(O)CCCCC2)n2c(nc3ccccc32)s1	11*	2	3	-2	3.6*	0
COC(=O)c1cc2c(c3c4ccccc4n(S(=O)(=O)c4ccccc4)c13)C(=O)N(Cc1ccc(N(C)C)cc1)C2	1	.	1	.	-1	-1
Cc1ccc2c(C)c(C(=O)N3CCN(Cc4ccc5c(c4)OCO5)CC3)oc2c1C	10	0	5.8*	-5	2	0
CSc1ccccc1OCc1cc(C(=O)N2CCN(C)C(c3ccccc3)C2)no1 (stereo not given)	4	1	4	-88	0	-1
Cc1ccc(C(=O)O)cc1NC(=O)C1CCCN1S(=O)(=O)c1cccc2nsnc12 (stereo not given)	0	0	0	15	0	1.6*
COc1cccc(NC(=O)Nc2ccccc2Br)c1	11*	2	-2	3	1	-1
CC(=O)c1ccc(OCCCC(=O)Nc2ccc3c(c2)OCCO3)cc1	1	0	-1	.	-3	-1
CC(C)C1=CC2C3C(=O)N(c4ccccc4)C(=O)C3C1C(=O)C2(C)O (stereo not given)	4	.	-1	.	0	-1
CC(C)(C)c1ccc(C(=O)N2CCCC2)s1	2	5.8*	0	-3	1	0
COc1ccccc1NC(=O)Cc1cccc2ccccc12	-2	-1	-2	-2	0	-1
CCCN(CCC)CCCNC(=O)c1cc2c(=O)n(CC)c3ccccc3c2s1	0	7.3*	1	0	2	-1
